Experimental data reported in PubChem BioAssay (NCI).
Compounds without any hit were thinned out: in the full panel of roughly 79,000, 15% have a hit. Active and inactive are the calls of the source. Rule as the data show it: active = growth inhibition above about 70%; inactive = the rest.

Assays:
[1] = NCI Yeast Anticancer Drug Screen. Data for the rad50 strain (AID 155);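 also: 0% = growth of vehicle-only cultures of the same strain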; conditions: S. cerevisiae rad50 strain growth inhibition, stronger effect = higher value
In short: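 Readout: growth inhibition relative to vehicle-treated cultures. Compound exposure was carried out in a genetically defined yeast strain deficient in DNA damage repair.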

[2] = NCI Yeast Anticancer Drug Screen. Data for the mec2-1 strain (AID 157); conditions: S. cerevisiae mec2-1 strain, stronger effect = higher value
In short: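 mec2-1 yeast strain, carrying an alteration in DNA damage repair or cell cycle control, was exposed to compounds; growth inhibition was measured relative to vehicle-treated controls.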

[3] = NCI Yeast Anticancer Drug Screen. Data for the sgs1 mgt1 strain (AID 161);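 also: 0% = growth of cultures given vehicle only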; conditions: S. cerevisiae sgs1 mgt1 strain, stronger effect = higher value
In short: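 This yeast growth screen uses a strain with defined DNA-repair lesions; compound-treated growth is compared with vehicle-treated growth.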

[4] = NCI Yeast Anticancer Drug Screen. Data for the cln2 rad14 strain (AID 165);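 also: 0% = growth equal to vehicle treated cultures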; conditions: S. cerevisiae cln2 rad14 strain, stronger effect = higher value
In short: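 Yeast carrying cln2 and rad14 alterations (cell cycle control and DNA damage repair) were exposed to compounds. Growth inhibition was measured against vehicle-treated controls.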

[5] = NCI Yeast Anticancer Drug Screen. Data for the bub3 strain (AID 167); conditions: S. cerevisiae bub3 mutant strain, stronger effect = higher value
In short: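 Readout: yeast growth inhibition, expressed relative to vehicle-only wells. The test organism is a mutant strain from a panel with lesions in DNA repair or checkpoint genes.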

[6] = NCI Yeast Anticancer Drug Screen. Data for the mlh1 rad18 strain (AID 175); conditions: S. cerevisiae mlh1 rad18 strain growth inhibition, stronger effect = higher value
In short: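 Growth inhibition of the yeast strain was measured after compound exposure and expressed relative to vehicle-treated controls. The strain carries defined defects in DNA damage repair.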

[7] = at 5.0 µM (retest, dose inferred, filed as 0.5)
[8] = at 50.0 µM (retest, dose inferred, filed as 5.0)

Measured: growth inhibition

CC1=CCC2(C)C3CCC4(C)C(O)CCC4C3CCC2(C)C1 (configuration not stated)
inactive: [1]; [7] -17% | [2]; [7] -17% | [2]; at 50.0 µM 11.9% | [3]; [7] -6% | [3]; at 50.0 µM 63.8% | [4]; [7] -6% | [4]; at 50.0 µM 9.1% | [5]; [7] -25% | [5]; at 50.0 µM 39.5% | [6]; [7] -10% | [6]; at 50.0 µM 58.6%
active: [1]; [8] 90% | [1]; at 50.0 µM 70.8% | [2]; [8] 95% | [3]; [8] 97% | [4]; [8] 83% | [5]; [8] 94% | [6]; [8] 96%

Cn1c(=O)c2[nH]cnc2n(C)c1=O.[CH2-]C(Cc1cccc2cc(C(=O)O)c(=O)oc12)OC.[Hg+2].[OH-] (configuration not stated)
active: [2]; at 50.0 µM 96.7% | [3]; at 50.0 µM 93.5% | [4]; at 50.0 µM 93.2% | [5]; at 50.0 µM 96.8% | [6]; at 50.0 µM 98.3%
inactive: [1]; [7] 1% | [1]; [8] 6% | [1]; at 50.0 µM 46% | [2]; [7] -3% | [2]; [8] 14% | [3]; [7] -6% | [3]; [8] 21% | [4]; [7] 25% | [4]; [8] -29% | [5]; [7] -20% | [5]; [8] -16% | [6]; [7] -7% | [6]; [8] 17%

ClCCN(CCCl)c1ccc(C2N(Cc3ccc(Cl)cc3)CCCN2Cc2ccc(Cl)cc2)cc1
inactive: [1]; [7] 11% | [1]; [8] 56% | [2]; [7] 10% | [2]; [8] 39% | [3]; [7] 16% | [3]; [8] 68% | [4]; [7] 4% | [4]; [8] 24% | [5]; [7] 7% | [5]; [8] 35% | [6]; [7] 33%
active: [1]; at 50.0 µM 98.5% | [2]; at 50.0 µM 98.5% | [3]; at 50.0 µM 98.8% | [4]; at 50.0 µM 94.9% | [5]; at 50.0 µM 98.8% | [6]; [8] 94% | [6]; at 50.0 µM 98.4%

CCCOc1ccc(/C=C/[N+](=O)[O-])cc1
inactive: [1]; [7] 11% | [1]; [8] 17% | [1]; at 50.0 µM 52.3% | [2]; [7] -1% | [2]; [8] 17% | [3]; [7] -1% | [3]; [8] 11% | [3]; at 50.0 µM 50.9% | [4]; [7] 1% | [4]; [8] 20% | [5]; [7] -1% | [5]; [8] 13% | [5]; at 50.0 µM 37% | [6]; [7] 3% | [6]; [8] 11% | [6]; at 50.0 µM 36%
active: [2]; at 50.0 µM 96.3% | [4]; at 50.0 µM 93.5%

O=C(O)c1cc[c]([Hg])cc1
inactive: [1]; [7] -1% | [1]; [8] 5% | [1]; at 50.0 µM 38.4% | [2]; [7] -2% | [2]; [8] 3% | [2]; at 50.0 µM 25.6% | [3]; [7] 1% | [3]; [8] 5% | [3]; at 50.0 µM 36% | [4]; [7] -3% | [4]; [8] -4% | [4]; at 50.0 µM 2.65% | [5]; [7] 0% | [5]; [8] -7% | [5]; at 50.0 µM -5.4% | [6]; [7] 1% | [6]; [8] 3% | [6]; at 50.0 µM 38.2%

CCn1c(O)c(C(=O)NC(C)c2ccc([N+](=O)[O-])cc2)c(=O)n(CC)c1=S (configuration not stated)
active: [1]; [8] 91% | [1]; at 50.0 µM 86.5% | [2]; [8] 96% | [2]; at 50.0 µM 91.4% | [3]; [8] 83% | [3]; at 50.0 µM 90.6% | [4]; at 50.0 µM 88.8% | [5]; [8] 78% | [5]; at 50.0 µM 89.3% | [6]; [8] 92% | [6]; at 50.0 µM 87%
inactive: [1]; [7] 31% | [2]; [7] 33% | [3]; [7] 24% | [4]; [7] 17% | [4]; [8] 46% | [5]; [7] 9% | [6]; [7] 35%

O=c1oc2ccccc2c(O)c1C(c1ccc(-c2ccccc2)cc1)c1c(O)c2ccccc2oc1=O
inactive: [1]; [7] 9% | [1]; [8] 52% | [2]; [7] 7% | [3]; [7] -16% | [4]; [7] 19% | [5]; [7] 14% | [6]; [7] 16%
active: [1]; at 50.0 µM 78.1% | [2]; [8] 97% | [2]; at 50.0 µM 89.8% | [3]; [8] 97% | [3]; at 50.0 µM 81.6% | [4]; [8] 97% | [4]; at 50.0 µM 85.2% | [5]; [8] 97% | [5]; at 50.0 µM 77.5% | [6]; [8] 88% | [6]; at 50.0 µM 89.3%

CC(=O)C1C2c3ccccc3C(c3ccccc32)C1C (configuration not stated)
active: [1]; at 50.0 µM 77.6% | [5]; [8] 71%
inactive: [1]; [7] 3% | [1]; [8] 55% | [2]; [7] -7% | [2]; [8] 52% | [2]; at 50.0 µM 10.4% | [3]; [7] -2% | [3]; [8] 62% | [3]; at 50.0 µM 65% | [4]; [7] -85% | [4]; [8] 63% | [4]; at 50.0 µM 30.5% | [5]; [7] -9% | [5]; at 50.0 µM 45.1% | [6]; [7] -1% | [6]; [8] 53% | [6]; at 50.0 µM 69.5%

Cc1ccc([C@H]2N[C@@H]2c2ccccn2)cc1
inactive: [1]; [7] -16% | [1]; [8] -22% | [1]; at 50.0 µM 6.35% | [2]; [7] -18% | [2]; [8] 1% | [2]; at 50.0 µM 7% | [3]; [7] -5% | [3]; [8] -12% | [3]; at 50.0 µM 3.45% | [4]; [7] -15% | [4]; [8] -5% | [4]; at 50.0 µM 30.1% | [5]; [7] -4% | [5]; [8] -2% | [5]; at 50.0 µM -2.75% | [6]; [7] -5% | [6]; [8] -10% | [6]; at 50.0 µM 19%
